In the library only some 2.5% were active in any assay of this set; here they are far more common.
PHOSPHO1 block: PHOSPHO1 (human) inhibition; recombinant PHOSPHO1, absorbance phosphatase assay; Q8TCT1; inhibition, % at 13.3 µM; actives 1.1% (n = 290,000); in the data active = inhibition above about 60%
UBC9 SUMO inh: blocks human SUMOylation mediated by UBC9 | inhibition, % at 35 µM | actives 0.36% (n = 290,000) | AID 2006 | HTRF SUMOylation assay, SAE1/SAE2 + UBC9, in vitro; in the data active = inhibition above about 50%, passing the limit was not always enough; inconclusive = no clear call, values can overlap the other calls
HDAC3 inh: human HDAC3 inhibition; recombinant HDAC3, fluorogenic peptide/trypsin coupled, fluorescence; O15379; AID 2718; actives 0.15% (n = 320,000); inhibition, % at 8.3 µM; in the data active = inhibition above about 26%, passing the limit was not always enough; inconclusive = no clear call, values can overlap the other calls
G6PDH counter: inhibits Leuconostoc G6PDH, flagging false hits in G6PDH-based assays. Purified L. mesenteroides G6PDH, diaphorase/resazurin coupled fluorescence, 45 min. inhibition, % at 5 µM. actives 0.12% (n = 200,000). AID 1020; in the data active = inhibition above about 50%
p97 ATPase inh: human p97 ATPase inhibition | P55072 | recombinant p97 ATPase, Kinase-Glo ATP luminescence, 3 h | inhibition, % at 8 µM | actives 0.42% (n = 220,000); in the data active = inhibition above about 15%;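 note: 0% = DMSO vehicle and 100% = wells lacking enzyme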
PfM18AAP inh-1: PfM18AAP enzyme inhibition | recombinant PfM18AAP, H-Glu-NHMec fluorogenic cleavage | actives 1.2% (n = 290,000) | inhibition, % at 7.35 µM;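 active = inhibition above the campaign mean inhibition over all tested compounds plus 3 SD, cut at about 28% in these data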;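 note: 0% = plate median of test compound wells and 100% = 2 mM ZnCl2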
p97 inh conf: human p97 ATPase inhibition, confirmation. shares compounds with p97 ATPase inh. recombinant p97 ATPase, Kinase-Glo ATP luminescence. inhibition, % at 8 µM. actives 44% (n = 760). AID 1517;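 active = percent inhibition of p97 ATPase above a set limit, the primary screen's mean plus 3 SD, cut at about 15% in these data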;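 note: 0% = DMSO wells and 100% = wells lacking p97 protein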
PfM18AAP inh-2: PfM18AAP inhibition, confirmation; shares compounds with PfM18AAP inh-1; recombinant PfM18AAP, H-Glu-NHMec fluorogenic cleavage; inhibition, % at 7.35 µM; actives 28% (n = 2,400);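 active = mean inhibition over replicate wells above the hit cutoff set for the earlier primary screen, cut at about 29% in these data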;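 note: 0% = median of test compound wells and 100% = 2 mM ZnCl2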
CTSL1 counter: counter-screen for PFM18AAP inhibitors: confirmation of human cathepsin L inhibitors | 2,400 tested, under 10 active | purified cathepsin L1, Z-Leu-Arg-MCA fluorescence | shares compounds with PfM18AAP inh-1 | inhibition, % at 5.96 µM;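 active = average inhibition across replicates above the hit cutoff set in the earlier primary screen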;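 note: 0% = median of test compound wells and 100% = Z-Phe-Ala-diazomethylketone 1 µM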
Numbers without * were called inactive; ? = inconclusive; · = no result shown.

SMILES	PHOSPHO1 block	UBC9 SUMO inh	HDAC3 inh	G6PDH counter	p97 ATPase inh	PfM18AAP inh-1	p97 inh conf	PfM18AAP inh-2	CTSL1 counter
O=C(O)CC(C(=O)O)N1C(=O)/C(=C/c2ccc(-c3nc4ccccc4s3)o2)SC1=S (centres undefined)	10.6	3.3	16.3	-32.4	0.6	14.1	·	·	·
O=C(NCC(=O)N1CCC(Cc2ccccc2)CC1)c1ccc(Cl)cc1	17.0	-4.6	8.2	·	·	-1.6	·	·	·
NC(=S)N/N=C/c1coc2ccc(O)cc2c1=O	19.1	-0.5	9.0	·	15.4*	68.8*	11.2	42.3*	5.7
Cc1ccc(NC(=O)C(c2ccccc2)N2CCN(C(=O)c3ccco3)CC2)cc1Cl (centres undefined)	·	·	2.4	·	·	·	·	·	·
O=C1c2ccc([N+](=O)[O-])cc2NC(c2ccco2)N1/N=C/c1ccco1 (centres undefined)	-12.1	18.3	-6.1	·	15.9*	40.2*	7.8	-10.3	0.3
O=C(O[C@@H]1OC2COC(=O)c3cc(O)c(O)c(O)c3-c3c(cc(O)c(O)c3O)C(=O)O[C@@H]([C@H]1O)[C@@H]2O)c1cc(O)c(O)c(O)c1	6.0	88.6*	8.6	8.2	38.3*	62.5*	60.4*	45.0*	-1.5
COCCC(=O)N1CCCC(C(=O)c2ccc(C(F)(F)F)cc2)C1 (centres undefined)	31.1	-6.7	-2.9	·	·	-0.8	·	·	·
O=C(O)Cc1c[nH]c2cccc(O)c12	39.7	?	-1.1	27.3	17.1*	44.1*	18.6*	0.1	-5.6
Cc1ccccc1C(=O)c1cccn1CC(=O)N1CCCCC1	24.2	17.3	3.0	·	·	-17.7	·	·	·
O=S(=O)(c1ccc(NC(=S)N/N=C/c2ccc(O)c(O)c2)cc1)N1CCOCC1	19.7	15.4	0.8	·	18.7*	57.2*	21.0*	33.7*	-0.7
O=C1CCC/C(=N\NC(=O)c2ccc(COc3ccccc3-c3ccccc3)cc2)C1	11.7	11.2	·	-0.2	-0.9	-1.6	·	·	·
O=C(COc1ccc(Cl)cc1)Nc1nc(-c2ccncc2)cs1	-6.7	3.2	3.0	·	·	34.6*	·	-27.6	3.9
COc1ccc(/C=C/C=N/NC(=O)COc2ccc(OC)cc2)cc1	21.2	6.3	11.3	-0.4	-3.4	-2.0	·	·	·
Cc1ccc(C(=O)C(NC(=O)c2ccco2)Nc2sc3c(c2C(N)=O)CCCC3)cc1 (centres undefined)	-9.2	8.3	1.8	0.2	9.2	39.8*	·	-26.5	-7.8
CCOC(=O)c1c(NC(=O)C2C3CCC(O3)C2C(=O)O)sc(C)c1-c1ccc(F)cc1 (centres undefined)	50.3	16.7	-4.5	8.1	2.5	1.7	·	·	·
Cc1ccc([N+](=O)[O-])cc1NC(=O)CSc1n[nH]c(-c2cccnc2)n1	28.0	11.1	?	·	·	-1.4	·	·	·
CN(C)C(CNC(=O)CNC(=O)Cc1cccc2ccccc12)c1ccccc1 (centres undefined)	1.5	-8.4	0.0	·	·	4.1	·	·	·
CC(C)[C@H](NC(=O)C1CC(=O)N(c2ccc(F)cc2)C1)C(=O)N1CCCCC1 (some centres undefined)	42.0	-3.9	-4.4	·	·	0.0	·	·	·
CCOc1ccc(NC(=O)CN(C)C(=O)c2c(-c3c(F)cccc3Cl)noc2C)cc1OCC	·	·	-6.0	·	·	·	·	·	·
CCc1ccc(-n2c(=O)c3ccccc3n3c(=S)[nH]nc23)cc1	9.8	15.2	8.0	·	·	27.1	·	·	·
COc1ccc(NC(=O)Nn2cnnc2)cc1OC	14.2	36.1	-1.7	·	·	55.3*	·	43.9*	-0.8
Cc1c(O)ccc(C(=O)CN2CCN(Cc3ccc4c(c3)OCO4)CC2)c1O	0.3	2.0	5.5	8.8	15.5*	93.3*	8.2	-18.0	2.4
Cc1cc(SCC(=O)c2ccc(O)c(O)c2)n2nc(C)c(-c3ccccc3)c2n1	31.6	6.2	-0.7	·	15.2*	56.6*	18.4*	37.4*	-4.5
NS(=O)(=O)c1ccc(Nc2nc(-c3ccc(O)cc3O)cs2)cc1	5.0	19.5	10.5	20.3	26.6*	41.4*	50.5*	38.5*	3.1
O=C1S/C(=C\C=C\c2ccco2)C(=O)N1c1ccc(O)cc1	3.0	81.3	0.2	-9.1	42.8*	39.1*	10.6	-38.9	11.5
